An excerpt weighted towards active compounds, which were near 20% of everything screened.
Shiga toxin inh = blocks Shiga toxin action in Vero cells; Vero cells, Shiga toxin protein synthesis inhibition reporter; inhibition, % at 38.7 µM; hit rate 9.2% among 290,000; AID 2315; in the data active means inhibition mostly above about 28%, no sharp cut-off; inactive means mostly below about 43%
Pf growth 96h = inhibits malaria parasite growth, 96 h | P. falciparum luciferase reporter growth, 96 h | AID 504834 | Potency, µM (highest dose often 28.7 µM), hits mostly inhibitors | hit rate 6.9% among 320,000
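Two parasite generations (96 h, 37 C, 5% CO2) of compound exposure in infected erythrocytes (0.05% parasitemia, 2% hematocrit). Luciferase-reporter P. falciparum; decreased luminescence indicates inhibited growth, aimed at apicoplast-acting delayed death.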
Pf growth 48h = P. falciparum growth inhibition at 48 hours (one generation) | P. falciparum luciferase growth in erythrocytes, 48 h | Potency, µM (series often up to 28.7 µM), usual class: inhibitors | hit rate 5.9% among 310,000
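In quantitative HTS format, infected erythrocytes bearing luciferase-reporter parasites were treated for a single generation at 37 C. Luminescence after adding detection reagent served as the growth measure.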
Cycloheximide cs = affects cycloheximide protein synthesis inhibition readout, counter-screen; cell reporter, cycloheximide protein synthesis inhibition counterscreen; max response, %; hit rate 12% among 300,000; AID 2314; in the data active means max response mostly above about 13%, no sharp cut-off; inactive means mostly below about 14%; further: read at 38.3 µM for the half of the compounds with a filed dose
HCMV antiviral = human cytomegalovirus inhibition. hit rate 4.5% among 410,000. activity change, negative = inhibition, % at 57.5 µM. HFF cells, HCMV-luciferase reporter, 72 h; active compounds read low; in the data active means activity change below about -60%; inconclusive means no clear call, values can overlap the other calls; inactive means above about -39%
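Two compound doses tested in HFFs infected with HCMV-luciferase, MOI 1 PFU/cell, 72 h at 37C. Lysate luminescence read with OneGlo; data normalized against buffer-only and 10uM Salinomycin inhibitor controls.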
Hits are given with their value; - = inactive; ? = inconclusive; . = not tested or not shown; [ ] = another dose, or the depositor's remark. Unless noted, the call rests on the fitted dose curve; in most records, active means well fitted inhibition curve with a large enough effect; inconclusive means small, poorly fitted or top-dose-only effect, or another doubt; inactive means no such curve, though single readings can be large or run the other way.

SMILES | Shiga toxin inh | Pf growth 96h | Pf growth 48h | Cycloheximide cs | HCMV antiviral
CCn1nc(C(=O)N[C@@H](CCSC)c2nc3ccccc3[nH]2)c2ccccc2c1=O | - | ? | . | 25 | -
Cc1c(C(=O)NCc2ccccn2)oc2ccc(Br)cc12 | . | - | - | . | -
COc1cc2c(CCNC(C)=O)c[nH]c2cc1O | . | . | . | . | -
CC(C)/C=C1\CC/C(=C\c2cccnc2)C1=O | 124.2 | - | ? | 78.3 | -
CC(C)(C)n1cc(C(=O)c2ccc3ccccc3c2O)cn1 | 46 | - | - | - | ?
CC1(C(=O)NS(=O)(=O)c2cccc(F)c2)CCN1C(=O)C1CCCCC1 (centres undefined) | . | . | . | . | -
COc1ccccc1NS(=O)(=O)c1ccc2oc(SC(C)C(=O)N3CCNC3=O)nc2c1 (centres undefined) | . | ? | ? | . | -
COc1ccccc1N1C(=O)c2ccccc2NC1c1cc(OC)c(OC)c(OC)c1 (centres undefined) | - | - | - | - | -
NC(=O)c1cccc2c1C(=O)N(C1CCCCC1)C2 | - | 9.3µM | - | - | -
CCOc1ccc(NC(=O)CSc2nc3ccsc3c(=O)n2C(C)CC)cc1 (centres undefined) | . | . | . | . | -
C/C(=N\NC(=S)Nc1ccccc1)C1Cc2ccccc2C(=O)O1 (centres undefined) | 82.1 | ? | 10.4µM | 51.1 | ?
COc1ccc(C(=O)O/N=C(/C)c2cccs2)cc1 | 61 | - | . | 34 | -
O=c1c2ccccc2nnn1CSc1ncnc2ccccc12 | - | ? | - | - | -
CC[C@@]1([C@@H]2O[C@@H]([C@H]3O[C@@](O)(CO)[C@H](C)C[C@@H]3C)C[C@@H]2C)CC[C@@H]([C@]2(C)CCC3(C[C@H](O)[C@@H](C)[C@@H]([C@@H](C)[C@@H](OC)[C@H](C)C(=O)O)O3)O2)O1 (some centres undefined) | - | . | . | - | .
COc1ccc(OC)c(S(=O)(=O)N2CCN(C(=O)c3cc(C4CC4)nn3-c3ccccc3)CC2)c1 | . | 9.28µM | ? | . | -
O=C(Cn1cc(C(=O)c2ccccc2F)c2ccccc21)NCc1ccco1 | - | - | - | - | -
Cn1c(C(=O)NCCN2CCOCC2)cc2sccc21 | - | - | - | - | -
CC(OC(=O)C1CC2CCCC(C1)C2=O)C(=O)Nc1cccc([N+](=O)[O-])c1 (centres undefined) | . | . | . | . | -
O=C(COc1ccc(Cl)cc1Br)NC(=O)NC1CCCC1 | . | - | - | . | -
CCCN(CC(=O)Nc1ccc(C(N)=O)cc1)CC(=O)Nc1ccc(Cl)cc1Cl | - | - | - | - | -
CN1CCC(NCCC(c2ccc(F)cc2)c2ccc(Cl)cc2)CC1 (centres undefined) | - | 1.85µM | 1.65µM | - | -96.9
CCCC(c1nnnn1Cc1ccco1)N1CCN(C2CCCC2)CC1 (centres undefined) | - | 12µM | - | - | -
COc1ccccc1Nc1nc(N)nc(CSC(=S)N2CCCCC2)n1 | 59 | - | - | 31 | -
CCOC(=O)C(NCc1ccc(F)cc1)(NC(=O)c1ccccc1)C(F)(F)F (centres undefined) | - | 10µM | - | - | -
NC(=O)COc1ccccc1C1=NO[C@@](CC(=O)O)(C(=O)Nc2ccc3c(c2)OCCO3)C1 | - | - | . | 19 | -
SMILES | Shiga toxin inh | Pf growth 96h | Pf growth 48h | Cycloheximide cs | HCMV antiviral
COc1cccc(C(=O)N2CCc3c([nH]c4ccccc34)C2c2ccc(SC)cc2)c1 (centres undefined) | . | . | . | . | -63.8
O=C(C[C@H]1CC[C@@H]2[C@H](COC[C@H](O)CN2C(=O)c2cnccn2)O1)NCc1ccc(Cl)cc1 | . | . | . | . | -
Cc1ccc(C)c(N2CCN(C(=O)CCS(=O)(=O)c3ccc4c(c3)NC(=O)CO4)CC2)c1 | - | - | ? | - | -73.2
N=C1CCCC1C(=S)SCCC(N)=O (centres undefined) | . | . | . | . | -
CCCOc1ccc(-c2nc(OC)c3ccccc3n2)cc1 | 112 | - | - | 35 | -
Cc1ccc2c(c1)C(C1(O)C(=O)N(Cc3ccccc3)c3ccccc31)C(=O)N2C (centres undefined) | . | . | . | . | -
CC(C)n1c(N2CCN(C(=O)Nc3ccc(Cl)cc3)CC2)nc2ccccc21 | 34 | - | ? | - | -
CC(=O)Nc1cccc(-c2csc(C(C)(O)c3ccccc3)n2)c1 (centres undefined) | . | . | . | . | -
CCCCN(C)C(=O)C1CCC(Cn2c(=O)[nH]c3ccsc3c2=O)CC1 (centres undefined) | . | . | . | . | -
Cc1cccc(C(=O)N2CCc3cc(CNS(=O)(=O)c4ccc(F)c(Cl)c4)ccc32)c1 | . | . | . | . | -
Fc1ccccc1CSCc1nc2ccccc2[nH]1 | 101 | ? | - | 25 | -
COC(=O)N/N=C(\C)c1ccc(-n2ccnc2)cc1 | - | - | - | - | -
COC(=O)c1ccccc1NC(=O)Cn1cnc2sc(C)c(S(=O)(=O)N3CCC(C)CC3)c2c1=O | . | . | . | . | -
CCOC(=O)C(CO)(NC(C)=O)C(=O)OCC | - | 0.93µM | - | - | -
CN(C)S(=O)(=O)Nc1ccc2c(c1)Cc1ccccc1-2 | 106.7 | . | - | 29.2 | -
O=C(CN(Cc1ccccc1Cl)C(=O)c1ccc(CN2CCOCC2)o1)NCc1ccccc1 | - | 6.6µM | - | - | -
CNc1ncc(C(=O)c2ccc(Cl)c(Cl)c2)s1 | 94.1 | - | - | 37.7 | -

Source: PubChem (National Center for Advancing Translational Sciences (NCATS))
